Source: PubChem BioAssay
The source made the active and inactive calls.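 Rule for the calls, unless noted: active = inhibition above 20% together with a positive visual image hit; inconclusive = visual image hit but inhibition not above 20%; inactive = no visual image hit.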

Legend:
[1] = inhibitors of TNFa-induced NFkB p65 translocation, primary screen, imaging, HUVEC, MLSMR starter and 10KST1 sets (AID 438); details: HUVEC TNFa-induced p65 nuclear translocation; cell count: measured here: nuclei count (cytotoxicity indicator), at 2.08 µM; inhibition: at 2 µM, stronger effect = higher value, 0% TNFa-plus-vehicle, 100% no-TNFa wells;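 note: compound added about 3h40 before a 20 min TNFalpha stimulation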;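 for inhibition: signal is the nuclear over cytoplasmic p65 intensity ratio per well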
[2] = reduction of polyQ htt aggregates in cells – imaging, exon1htt(103Q)mCFP cells, high-content imaging, primary screen (AID 483;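 active = visual image review flags a hit and inhibition of aggregation exceeds 20%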;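 note: compound exposure lasted 3 days before fixation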;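 for nuclei count: percent of the per-plate median nuclei count of sample wells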); details: exon1htt(103Q)mCFP cell line, aggregate imaging, at 2 µM; inhibition of aggregation: stronger effect = higher value; nuclei count: measured here: cell count, toxicity
[3] = endothelial E-selectin expression blockers – imaging, HUVEC, immunofluorescence, MLSMR starter and 10KST1 sets, primary screen (AID 487;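 active = visually confirmed hit in the image check and inhibition above 20%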;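 for inhibition: signal is fraction of cell area covered by stained E-selectin grains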;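 for nuclei count: 100% = median nuclei count of all wells on the same plate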); details: HUVEC TNFalpha-induced E-selectin immunofluorescence imaging, at 2 µM; inhibition: stronger effect = higher value; nuclei count: measured here: cell number, toxicity
[4] = molecular target: Voltage-gated potassium channel subunit beta-2 (Rattus norvegicus) (UniProt P62483); assay: inhibitors of rat Kvbeta2 reductase activity – biochemical, NADPH fluorescence, primary screen (AID 622;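 active = fluorescence slope higher than the sample average by over 3 SD, cut at about -0.22 in these data, passing the limit was not always enough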;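 note: slope of raw intensity against log time taken from 70 to 1610 s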); details: recombinant KvBeta, 4-cyanobenzaldehyde reduction, at 10 µM, stronger effect = higher value
[5] = molecular target: Voltage-gated potassium channel subunit beta-2 (Rattus norvegicus) (UniProt P62483); assay: enhancers of rat Kvbeta2 NADPH turnover – biochemical, NADPH fluorescence, primary screen (AID 623;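 active = NADPH fluorescence slope more negative than the mean of all samples by about 3 SD, 99.7% confidence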;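 note: fluorescence intensity change per second fitted from 20 to 320 s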); details: Recombinant KvBeta, NADPH fluorescence decrease slope, 10 min; at 10 µM; stronger effect = lower value
[6] = molecular target: Alpha-2C adrenergic receptor (Homo sapiens) (UniProt P18825); assay: compounds altering alpha2C-coupled GIRK flux – cell-based, HEK293 alpha2C/GIRK1/2, thallium flux, primary screen (AID 624;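 active = fluorescence slope after compound addition differing from the mean of all screened samples at 99.7% confidence, in either direction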;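 note: slope of fluorescence ratio to pre-addition baseline per second over 15 to 24 s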); details: thallium flux BTC fluorescence, at 10 µM, actives lie on both sides
[7] = blockers of RIG-like receptor reporter activation – cell-based, Sendai virus stimulus, luciferase, 10K MLSCN set, TLR/RLR signaling modifier project, primary screen (AID 602276;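 active = inhibition at or above 50% at 10 µM; inactive = inhibition below 50%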;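 note: firefly luciferase from ISG56 promoter only with Renilla not read in this screen; 0% = Sendai virus plus DMSO and 100% = medium plus DMSO without virus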); details: HEK293 RL24 IRF3 luciferase reporter, at 10 µM, stronger effect = higher value
[8] = TLR3 IRF3 reporter activation blockers – cell-based, poly I:C stimulus, luciferase, 10K MLSCN set, primary screen (AID 602277;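 active = inhibition of the reporter signal at or above 50%; inactive = inhibition below 50%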); details: HEK293-TLR3 RL24 IRF3 luciferase reporter, at 10 µM, stronger effect = higher value

Alpha-2C adrenergic receptor (Homo sapiens), sequence (P18825 whole entry, looked up): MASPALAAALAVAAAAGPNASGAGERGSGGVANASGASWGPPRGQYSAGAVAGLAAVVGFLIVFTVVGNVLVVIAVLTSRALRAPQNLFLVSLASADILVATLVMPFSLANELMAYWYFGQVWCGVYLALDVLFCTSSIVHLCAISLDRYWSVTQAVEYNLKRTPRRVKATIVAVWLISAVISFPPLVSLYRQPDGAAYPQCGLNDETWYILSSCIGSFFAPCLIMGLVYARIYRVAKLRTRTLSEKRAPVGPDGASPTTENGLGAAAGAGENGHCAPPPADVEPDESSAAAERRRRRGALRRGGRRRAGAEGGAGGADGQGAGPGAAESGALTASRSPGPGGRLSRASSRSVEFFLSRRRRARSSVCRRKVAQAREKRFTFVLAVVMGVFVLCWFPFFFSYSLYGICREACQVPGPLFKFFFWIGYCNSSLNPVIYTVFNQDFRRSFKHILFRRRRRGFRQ
Voltage-gated potassium channel subunit beta-2 (Rattus norvegicus), sequence (P62483 whole entry, looked up): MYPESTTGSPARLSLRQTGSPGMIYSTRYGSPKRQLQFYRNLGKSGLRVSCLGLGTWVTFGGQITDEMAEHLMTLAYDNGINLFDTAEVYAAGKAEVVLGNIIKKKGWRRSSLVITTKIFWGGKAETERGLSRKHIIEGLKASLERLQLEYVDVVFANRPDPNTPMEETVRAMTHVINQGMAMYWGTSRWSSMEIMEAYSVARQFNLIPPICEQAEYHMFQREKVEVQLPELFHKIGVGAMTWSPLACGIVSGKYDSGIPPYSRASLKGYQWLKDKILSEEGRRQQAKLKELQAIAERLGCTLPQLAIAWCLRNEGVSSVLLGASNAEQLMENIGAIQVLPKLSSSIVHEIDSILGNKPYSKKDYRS

Row | Structure (SMILES) | cell count [1] | inhibition [1] | inhibition of aggregation [2] | nuclei count [2] [%] | inhibition [3] | nuclei count [3] [%] | fluorescence slope [4] | NADPH fluorescence slope [5] | slope [6] | inhibition [7] | inhibition [8]
1 | Cc1ccc(NCC(O)C(O)C(O)CO)cc1C (centres undefined) | 516 | 0.6% (inactive) | 1.3% (inactive) | 115 | -52.4% (inactive) | 128 | -0.455 (inactive) | 5.8e-07 (inactive) | 0.00562 (inactive) | 8.39% (inactive) | 8.99% (inactive)
2 | Cc1cc(C(=O)NCCCN2CCOCC2)n(-c2ccccc2)n1 | 624 | 3.3% (inactive) | -11.9% (inactive) | 92.5 | -29.6% (inactive) | 115 | -0.519 (inactive) | -2.1e-05 (inactive) | 0.00682 (inactive) | 9.1% (inactive) | 24.9% (inactive)
3 | O=C(c1ccco1)N1CCN(S(=O)(=O)c2ccc(Oc3ccccc3)cc2)CC1 | 243 | 22.6% (inactive) | -4.9% (inactive) | 77.4 | -81.4% (inactive) | 111 | -0.519 (inactive) | 2.5e-06 (inactive) | 0.00632 (inactive) | 5.47% (inactive) | -52.2% (inactive)
4 | CCC(CO)Nc1ncnc2c1cnn2-c1ccc(Cl)cc1 (centres undefined) | 550 | 10% (inactive) | 7.5% (inactive) | 101 | 10.3% (inactive) | 111 | -0.54 (inactive) | -1.3e-05 (inactive) | 0.00667 (inactive) | 38.4% (inactive) | -14% (inactive)
5 | CCC(C)c1ccc(NC(=O)c2cccnc2)cc1 (centres undefined) | 393 | 18% (inactive) | 2.8% (inactive) | 113 | -48.5% (inactive) | 130 | -0.395 (inactive) | 3e-05 (inactive) | 0.00669 (inactive) | -47.8% (inactive) | -142% (inactive)
6 | CC1=C(C(=O)OCc2ccccc2)C(c2ccco2)n2ncnc2N1 (centres undefined) | 811 | -2.8% (inactive) | 7% (inactive) | 117 | -31.8% (inactive) | 109 | -0.595 (inactive) | 4.7e-06 (inactive) | 0.00658 (inactive) | 9.4% (inactive) | 25.1% (inactive)
7 | COc1ccc(OC)c(NC(=O)CCN2CCC(C)CC2)c1 | 446 | -6.2% (inactive) | 15.7% (inactive) | 101 | -120% (inactive) | 220 | -0.59 (inactive) | -3.6e-05 (inactive) | 0.00565 (inactive) | -15.8% (inactive) | -0.553% (inactive)
8 | c1ccn2c(SCc3ccc4c(c3)OCCO4)nnc2c1 | 793 | -10.5% (inactive) | 11.4% (inactive) | 88.9 | -56.4% (inactive) | 117 | -0.583 (inactive) | 5.1e-06 (inactive) | 0.00773 (inactive) | -29.2% (inactive) | -95% (inactive)
9 | CC1CN(C(=O)c2scc3c2OCCO3)CC(C)O1 (centres undefined) | 190 | -5.4% (inactive) | 0.7% (inactive) | 75 | 11.5% (inactive) | 77 | -0.598 (inactive) | -1.6e-05 (inactive) | 0.00693 (inactive) | 17.3% (inactive) | 20.4% (inactive)
10 | Cn1nc(C(=O)N2CCOCC2)c2ccccc2c1=O | 321 | 5.2% (inactive) | 12.2% (inactive) | 109 | -79.4% (inactive) | 130 | -0.43 (inactive) | -3.1e-05 (inactive) | 0.00337 (inactive) | 9.89% (inactive) | 32% (inactive)
11 | CCOC(=O)C1CCCN(C/C(O)=C(\C#N)c2nc(-c3ccc(Cl)cc3)cs2)C1 (centres undefined) | 479 | 1% (inactive) | -6.9% (inactive) | 112 | -39.9% (inactive) | 120 | -0.499 (inactive) | -3.4e-06 (inactive) | 0.00581 (inactive) | 14.3% (inactive) | 2.09% (inactive)
12 | CN(C(=O)c1ccccn1)c1nnc(-c2cccnc2)s1 | 622 | -8.7% (inactive) | 11.2% (inactive) | 93.2 | -52.7% (inactive) | 106 | -0.489 (inactive) | -5.1e-05 (inactive) | 0.0044 (inactive) | 0.693% (inactive) | -16.2% (inactive)
13 | CC(C)(C)n1nnnc1C(c1ccccc1)N1CCc2ccccc2C1 (centres undefined) | 481 | 2.9% (inactive) | 16% (inactive) | 115 | 11.4% (inactive) | 110 | -0.48 (inactive) | -0.000258 (inactive) | 0.00496 (inactive) | 20.4% (inactive) | 30.1% (inactive)
14 | CCCN(C(=O)CSc1nnc(-c2ccoc2C)n1N)C1CCS(=O)(=O)C1 (centres undefined) | 468 | 11.7% (inactive) | -26.6% (inactive) | 116 | 30.6% (inactive) | 108 | -0.413 (inactive) | -8.5e-05 (inactive) | 0.00528 (inactive) | 15.7% (inactive) | 22.7% (inactive)
